Source: PubChem BioAssay (several laboratories)
S1P3 antag = S1P3 (human) receptor antagonism. Q99500. CHO S1P3 NFAT-BLA reporter, FRET fluorescence, antagonist mode. inhibition, % at 4.98 µM. actives 0.27% (n = 170,000). AID 485;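 active = inhibition above the plate cutoff, the mean inhibition of test wells on that plate plus 3 SD, cut at about 28% in these data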;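 also: cells challenged with S1P at its EC80 of 0.8 µM; blue over green emission ratio from cleaved BLA substrate after 4 h stimulation; 0% = S1P-stimulated wells and 100% = unstimulated DMSO-only wells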
S1P4 agonist = activates the human S1P4 receptor. O95977. activation, % at 4.98 µM. S1P4-expressing cell line, agonist reporter assay. actives 0.35% (n = 220,000); in the data active = activation above about 11%;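 also: 0% = DMSO vehicle and 100% = reference agonist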
Hsp70 activator = switches on Hsp70 transcription | actives 0.04% (n = 200,000) | AID 1203 | HeLa Hsp70 promoter luciferase reporter, luminescence; scaled: vehicle 0, proteasome-inhibitor control 100% | activation, % at 10 µM;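 active = activation above the mean across all tested compounds plus 3 SD, cutoff set per campaign, cut at about 5.5% in these data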;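 also: 100% = MG132 at 30 µM as the positive control and 0% = DMSO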
AI-2 QS mod = modulators of Vibrio harveyi AI-2 quorum sensing system | activity change, % at 7.5 µM | AID 2094 | actives 0.4% (n = 300,000) | Vibrio harveyi JMH597 AI-2 luminescence/OD600 ratio, 9 h; stronger effect = lower value; strain lacks LuxN and CqsS sensors; 0 = neutral-control median; in the data active = activity change below about -75%, passing the limit was not always enough;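 also: luminescence divided by OD600 gain over 9 h not by final OD600 alone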
S1P4 antag = blocks the human S1P4 receptor; O95977; S1P4-expressing cells, antagonist mode, reporter read-out; inhibition, % at 4.98 µM; actives 0.26% (n = 220,000); AID 1510; in the data active = inhibition above about 29%;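 also: 0% = wells stimulated with agonist and 100% = vehicle wells without agonist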
S1P4 agonist cf = confirmation of human S1P4 receptor agonists; shares compounds with S1P4 agonist; S1P4 agonist cell-based reporter assay; activation, % at 4.98 µM; actives 7% (n = 740); AID 1523; in the data active = activation above about 12%;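 also: 0% = vehicle and 100% = full reference agonist response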
S1P1 ag = activates human S1P1, counter-screen for S1P4 agonists. shares compounds with S1P4 agonist. S1P1 agonist cell-based assay, activation. activation, % at 4.98 µM. actives 4% (n = 740). AID 1563; in the data active = activation above about 21%;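 also: 0% = vehicle wells and 100% = reference agonist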
Target sequence (P21453 whole entry, looked up): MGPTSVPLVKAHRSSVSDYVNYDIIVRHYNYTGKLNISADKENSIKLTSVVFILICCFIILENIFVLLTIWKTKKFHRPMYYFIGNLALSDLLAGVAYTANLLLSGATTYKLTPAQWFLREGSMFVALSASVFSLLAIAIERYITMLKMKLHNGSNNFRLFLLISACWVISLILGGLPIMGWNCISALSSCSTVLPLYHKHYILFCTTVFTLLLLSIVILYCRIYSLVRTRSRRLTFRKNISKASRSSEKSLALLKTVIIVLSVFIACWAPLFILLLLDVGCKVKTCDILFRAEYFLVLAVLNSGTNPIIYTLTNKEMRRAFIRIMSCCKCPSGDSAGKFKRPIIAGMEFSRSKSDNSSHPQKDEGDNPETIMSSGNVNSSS
Numbers without * were called inactive; ? = inconclusive; · = not tested or not shown. Sampled rows, rich in hits. Any-hit rate of the full collection: about 0.97%.

SMILES	S1P3 antag	S1P4 agonist	Hsp70 activator	AI-2 QS mod	S1P4 antag	S1P4 agonist cf	S1P1 ag
CCCCCCC1CC(C)(/C(C)=N/NC(N)=O)OC1=O (stereo not drawn)	·	-1	0	28	1	·	·
COc1ccc(S(=O)(=O)N(NC2=NS(=O)(=O)c3ccccc32)C(=O)C(C)C)cc1	-2	1	0	3	5	·	·
Cc1c(NC(=O)Cn2cc([N+](=O)[O-])cn2)c(=O)n(-c2ccccc2)n1C	-31	0	0	38	-38	·	·
Cc1ccc(N/N=C(\C#N)C(N)=S)c(C)c1	3	20*	0	25	-1	-1	-2
O=C(Nc1ccc(F)cc1)/C(Cl)=C/c1ccccc1	-1	0	0	-51	11	·	·
O=C(NC1CCCC1)C(c1ccncc1)N(Cc1ccccc1)C(=O)c1ccc(-c2ccccc2)[nH]1 (stereo not drawn)	2	0	0	5	-7	·	·
Cc1c(NC(=O)Cn2ccc([N+](=O)[O-])n2)c(=O)n(-c2ccccc2)n1C	·	25*	0	23	-4	-1	-4
C=CCN(CC=C)C(=O)CN1C(=O)NC(Cc2c[nH]c3ccccc23)C1=O (stereo not drawn)	·	·	·	1	·	·	·
CCCCNC(=O)CCn1c(=O)c2ccccc2n(Cc2ccc(F)cc2)c1=O	5	15*	0	23	-20	-2	1
O=C(N/N=C/c1cn(-c2cccs2)nc1-c1ccccc1)c1ccccc1Br	9	11*	0	7	1	-2	1
CCCc1c(C(=O)N/N=C/c2ccccc2C(F)(F)F)nnn1-c1nonc1N	·	·	·	18	·	·	·
Cc1ccc(/C=C/C(=O)O)cc1S(=O)(=O)N(CCO)CCO	-9	37*	0	34	17	-1	-8
Cc1cc(NC(=O)CN2C(=O)NC(C)(c3ccc(OC(F)F)cc3)C2=O)no1 (stereo not drawn)	·	0	0	-74	-14	·	·
C(=N\n1cnnc1)/c1ccc2c(c1)OCCO2	·	-1	0	53	-1	·	·
CCCNC(=O)N1CCN(S(C)(=O)=O)CC1	11	2	0	16	-8	·	·
Cc1sc2ncnc(N(C)C3CCCCC3)c2c1C	·	·	·	34	·	·	·
Cc1cc(=O)c2ccccc2n1CC(=O)NCc1ccccc1	3	19*	0	22	-24	-1	-2
CCOCCN(C(=O)COC)c1cccc(OC)c1	·	26*	0	13	-22	-1	-2
CC12c3ccccc3C(c3ccccc31)C1C(=O)N(Cc3cccnc3)C(=O)[C@H]12 (stereo partly drawn)	11	40*	0	8	-1	-1	0
Cc1ccc(S(=O)(=O)CNC(=O)c2ccccc2)cc1	-9	24*	-1	19	-2	-2	1
CNC(=O)c1cccnc1Nc1cccc(C(F)(F)F)c1	-3	33*	0	2	-45	-1	6
Cc1ccc(NC(=O)COC(=O)CN2C(=O)COc3ccccc32)cc1	·	29*	0	20	-15	-2	3
COc1ccc(N(CC(=O)Nc2ccc(OC)c(OC)c2)S(=O)(=O)c2ccccc2)cc1Cl	·	·	·	6	·	·	·
CCCCc1nnc(SCC(=O)NC2CCCCC2)n1C	·	·	·	-5	·	·	·
COCCSc1nc(N)c(NC(=O)c2ccc(OC)cc2)c(=O)[nH]1	-13	12*	0	14	-7	-2	-4
SMILES	S1P3 antag	S1P4 agonist	Hsp70 activator	AI-2 QS mod	S1P4 antag	S1P4 agonist cf	S1P1 ag
S=C(NCc1ccncc1)Nc1cccc(Cl)c1	2	0	0	-14	-11	·	·
Cc1ccc(C)c(C(=O)COC(=O)C(C)N2C(=O)C3C4CCC(C4)C3C2=O)c1 (stereo not drawn)	·	·	·	4	·	·	·
Oc1c(C(c2ccccn2)N2CCCCC2)cc(Cl)c2cccnc12 (stereo not drawn)	-8	-1	0	?	-20	·	·
O=C(CN1CCC(Cc2ccccc2)CC1)Nc1ccc2c(c1)OCCO2	·	413*	0	-8	-5	-2	-9
CCN1C(=O)CS/C1=N\S(=O)(=O)c1ccc(Cl)cc1	-83	2	0	12	-8	·	·
COc1ccccc1OCCNC(=O)c1ccc(S(=O)(=O)N(C)C)cc1	-2	1	0	-6	-21	·	·
COc1ccc(C2NC(=S)N(c3ccccc3)C(C)=C2C(=O)Nc2ccccc2)cc1 (stereo not drawn)	·	0	-1	13	-4	·	·
CC(=O)Nc1ccc(Nc2cc(C)c3ccccc3n2)cc1	·	·	·	25	·	·	·
